Screens (PubChem)
A selection: hits, their analogues and other compounds. The true share with any hit is near 19%.
ELG1 repair inh: blocks ELG1-dependent DNA repair in HEK293T cells. AID 504467. 2.3% of 330,000 active. HEK293T ELG1-luciferase reporter, luminescence, 16 h; DNA damage induced by 5-fluorouridine. Potency, µM (top dose mostly 46.1 µM), most hits filed as inhibitors; further: nearly all actives have a fitted effect of over 55% in size
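DMSO vehicle served as the neutral condition. Each well held 2,000 cells given 5-fluorouridine plus compound; after 16 hr at 37 °C/5% CO2, ONE-Glo was added and luciferase measured 30 min later.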
DT40 TDP1 no CPT: qHTS for Inhibitors of human tyrosyl-DNA phosphodiesterase 1 (TDP1): qHTS in cells in absence of CPT; Potency, µM (titrated, usually from 46.2 µM), most hits filed as inhibitors; AID 686978, 2013; DT40 Tdp1-/- hTDP1 cells, no CPT, ATP luminescence, 48 h; 15% of 420,000 active; further: nearly all actives have a fitted effect of over 55% in size
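Camptothecin absent (DMSO only). Human TDP1-complemented DT40 knockout cells, 400 cells/well, 37 °C for minimum 48 hr; ATP measured via CellTiter-Glo, 30 min dark incubation, luminescence.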
DT40 TDP1 CPT: DT40-hTDP1 cell growth loss with CPT; AID 686979; 12% of 420,000 active; Potency, µM (top dose mostly 46.2 µM), usual class: inhibitors; chicken DT40 Tdp1-/-;hTDP1 cells + 20 nM CPT, ATP luminescence, 48 h; further: nearly all actives have a fitted effect of over 55% in size
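Cell growth measured by CellTiter-Glo luminescence after a minimum 48 h, 37 C compound exposure with 20 nM CPT in Tdp1-knockout DT40 cells stably expressing hTDP1, seeded 400/well; qHTS titration format.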
IL-1B inflam inh: inflammasome signaling inhibition, IL-1 beta readout. THP-1 LPS/ATP IL-1B secretion, AlphaLISA, 16 h; hits give low values. activity change, % at 57.5 µM. 4.7% of 360,000 active; in the data active means activity change below about -50%; inconclusive means mostly about -30% to -49%
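THP-1 cells pretreated 1 hr with compounds (up to 57.5 uM final), then stimulated with LPS (250 ng/mL final) plus ATP (1.25 mM final); secreted IL-1B measured by AlphaLISA after 16 hr, decreased signal indicating inhibition.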
Giardia kill: Giardia lamblia killing. Giardia lamblia trophozoite viability. activity change, % at 7.66 µM, hits read low. 0.15% of 340,000 active; in the data active means activity change below about -80%; inconclusive means between about -30% and that limit;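 further: parasites exposed to compound for two days anaerobically before the ATP read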
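Anaerobic 48 hrs incubation at 37 deg C of 100 trophozoites/well with test compounds; ATPLite 1-Step luminescence, 15-30 min RT, reports cellular ATP as viability.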
TDP1 inh: blocks human tyrosyl-DNA phosphodiesterase 1. Q9NUW8. recombinant TDP1, AlphaScreen DNA substrate cleavage. Potency, µM (top dose mostly 130 µM), usual class: inhibitors. 0.28% of 350,000 active. AID 485290; further: nearly all actives have a fitted effect of over 40% in size
Target sequence (Q9NUW8 whole entry, looked up): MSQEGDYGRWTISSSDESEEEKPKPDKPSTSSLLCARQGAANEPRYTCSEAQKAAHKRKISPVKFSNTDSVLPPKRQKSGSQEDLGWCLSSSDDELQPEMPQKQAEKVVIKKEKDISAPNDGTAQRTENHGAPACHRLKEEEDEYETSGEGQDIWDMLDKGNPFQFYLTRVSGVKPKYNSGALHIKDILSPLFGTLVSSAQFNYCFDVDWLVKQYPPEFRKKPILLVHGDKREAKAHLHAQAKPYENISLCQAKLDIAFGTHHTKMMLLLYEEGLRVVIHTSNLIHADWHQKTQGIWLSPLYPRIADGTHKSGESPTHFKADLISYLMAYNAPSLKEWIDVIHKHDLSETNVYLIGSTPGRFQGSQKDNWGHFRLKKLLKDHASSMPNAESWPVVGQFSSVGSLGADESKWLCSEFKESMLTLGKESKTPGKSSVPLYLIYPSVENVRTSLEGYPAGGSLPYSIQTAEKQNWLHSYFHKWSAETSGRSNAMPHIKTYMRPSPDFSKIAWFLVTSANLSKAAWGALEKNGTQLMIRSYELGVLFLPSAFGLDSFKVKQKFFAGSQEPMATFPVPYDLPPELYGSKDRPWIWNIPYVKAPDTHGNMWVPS
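Tdp1 1 nM final; 15 min RT w/ cpd; substrate 15 nM, 5 min; beads 10 ug/ml, 10 min; AlphaScreen read. Neg ctrl: no enzyme.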
A number is an active result; n = inactive; u = inconclusive; x = no result given; [ ] = remark or other dose. Unless noted, the call rests on the fitted dose curve; in most records, active means well fitted curve in the direction sought with a large enough effect; inconclusive means small, poorly fitted or top-dose-only effect, or another doubt; inactive means no such curve, though single readings can be large; an effect the other way counts as inactive or inconclusive.

SMILES	ELG1 repair inh	DT40 TDP1 no CPT	DT40 TDP1 CPT	IL-1B inflam inh	Giardia kill	TDP1 inh
CC1CCN(C(=O)Cn2c(=O)n(CCCCCC(=O)NCc3ccccc3Cl)c(=O)c3sccc32)CC1	x	10.3µM	u	x	x	n
COc1cc2c(cc1OC)CN(Cc1ccc(OC)c(C)c1OC)CC2	n	21µM	29µM	n	n	n
COc1ccccc1CC(=O)Nc1ccc(S(=O)(=O)N2CCCCC2)cc1	u	u	n	n	n	n[0.0935 µM]
CC(C)(C)NC(=O)C[C@H]1C[C@H](C(=O)N2CCCCC2)[C@@]2(CCc3ccccc3)c3[nH]c4ccc(Cl)cc4c3CCN2C1=O	n	u	u	n	n	n
Cc1ccc(S(=O)(=O)Nc2cccc(-c3ccc(N4CCCCCC4)nn3)c2)cc1	u	u	u	n	n	n
Cc1cccc(NC(=O)c2cc(-c3ccc4c(c3)OCCO4)on2)c1	x	u	23µM	x	x	n
Cc1ccc(C)c(N2CCN(c3c(CN4CCCC4)c(=O)oc4ccccc34)CC2)c1	x	26µM	21µM	x	x	n
COc1ccc(N2CCN(C(=O)c3cccc(F)c3)CC2)c([N+](=O)[O-])c1	n	u	u	-52.5	n	n
Cc1ccc(OCC(=O)NCCc2c[nH]c3ccccc23)cc1	n	n	n	n	n	n
O=C(/C=C/c1ccco1)NC(=S)Nc1nc(-c2ccc3ccccc3c2)cs1	n	4.1µM	3.3µM	n	u	n
Cc1ccc(C)c(S(=O)(=O)N2CCCC2CNC(=O)C(=O)NCc2ccccn2)c1 (stereo unspecified)	n	n	n	n	n	n
COc1cccc(-c2ccc3ncnc(NCc4ccc5c(c4)OCO5)c3c2)c1	8.2µM	x	x	x	u	n
COc1ccccc1NS(=O)(=O)c1cccc(C(=O)NCC(c2ccc(F)cc2)N2CCOCC2)c1 (stereo unspecified)	n	u	u	n	n	x
CC1CCN(S(=O)(=O)c2ccc3c(c2)c(=O)c(C(=O)NCc2ccc(Cl)cc2)cn3C)CC1	x	4.6µM	n	x	x	n
c1cc2c(cc1-c1csc(NNC3=NCCCCC3)n1)OCCO2	u	4.61µM	3.26µM	-101.5	n	n
Cc1ccc(/C=C/C(=O)OCC(=O)N(C)c2c(N)n(Cc3ccccc3)c(=O)[nH]c2=O)o1	x	n	n	n	x	x
CCN(CC)c1ccc(/C=N/NC(=S)NC)c(O)c1	u	0.52µM	0.73µM	n	n	n
COC(=O)CC[C@@H](C)[C@H]1CC[C@H]2[C@@H]3CC[C@@H]4C[C@H](O)CC[C@]4(C)[C@H]3C[C@H](O)[C@]12C	x	n	u	x	x	n
COc1ccccc1C(=O)N1N=C(c2ccc(NS(C)(=O)=O)cc2)CC1c1cccs1 (stereo unspecified)	n	n	u	n	n	x
COc1ccc(/C=C/C(=O)c2ccc[nH]2)c(OC)c1OC	u	u	n	n	n	n
CCOC(=O)c1cccc(NC(=O)c2cccs2)c1	u	15µM	23µM	n	n	n
CCOC(=O)c1c2c(n3ccccc13)C(=O)c1ccccc1C2=O	x	10µM	10µM	x	x	x
COc1ccc(CNc2nc(-c3ccccc3CN(C)C)nc3ccccc23)c(OC)c1	x	7.3µM	10µM	x	x	n
Cc1cc(=O)oc2c3c(cc(OCC(=O)NCc4ccco4)c12)OC(C)(C)CC3	n	u	u	n	n	x
O=S(=O)(c1ccc(C(F)(F)F)cc1)N1CCN(c2nc(-c3cccs3)nc3ccccc23)CC1	x	n	n	x	n	n
SMILES	ELG1 repair inh	DT40 TDP1 no CPT	DT40 TDP1 CPT	IL-1B inflam inh	Giardia kill	TDP1 inh
Cc1nn(C)cc1C(=O)Nc1cc(Oc2ccc(Cl)cc2)cc([N+](=O)[O-])c1	n	u	u	n	n	n
CC1CC2(CCCCC2)Nc2ccc3ccccc3c21 (stereo unspecified)	n	u	21µM	n	n	n
CCOc1ccc(NC(=O)CN2C(=O)NC(C)(c3ccc4c(c3)OCCCO4)C2=O)cc1OCC (stereo unspecified)	x	n	n	n	n	x
O=C1CCc2cc(S(=O)(=O)Nc3ccc4ncccc4c3)ccc2N1	x	x	x	x	x	n
CC(Cl)=CCn1c(NCCc2ccccc2)nc2c1c(=O)n(C)c(=O)n2C	x	1.5µM	1.5µM	n	x	x
O=C(O)CCCC(=O)Nc1ccc(C(=O)NCc2cccnc2)cc1	n	n	n	n	n	n
C=CCn1c(-c2ccc([N+](=O)[O-])cc2)n[nH]c1=S	n	n	n	n	n	n
Cn1c(=O)c2[nH]c(NN=Cc3cccc(Br)c3)nc2n(C)c1=O	x	14.6µM	23.1µM	n	n	x
COC(=O)c1sc(=S)sc1C(=O)OC	n	u	29µM	n	n	n
O=[N+]([O-])c1cccc(-c2csc(Nc3ccccc3)n2)c1	u	29µM	u	-105	n	n
Cc1c(Cl)cccc1NC(=O)Cn1c(=O)n(Cc2ccco2)c(=O)c2oc3ccccc3c21	x	u	u	x	x	n
COc1ccc(OC)c(CCNC(=O)c2c(C)nn(-c3ccc(F)cc3)c2-n2cccc2)c1	x	x	x	x	x	n
CSc1nc(O)c(N=Nc2ccc(F)cc2F)c(=O)[nH]1	u	u	u	n	n	x
CC[C@H]1c2[nH]c3ccc(C(C)C)cc3c2[C@@H]2CCN3C(=O)CCC[C@H]1[C@H]23	x	10µM	10µM	n	n	x
O=C(Cc1ccc(S(=O)(=O)N2CCOCC2)s1)N1CCN(S(=O)(=O)c2cccc([N+](=O)[O-])c2)CC1	n	n	n	n	n	n[0.505 µM]
COc1cc(C(=O)Nc2ccc3c(c2)N(C(=O)CCN(C)C)c2ccccc2CC3)cc(OC)c1OC	u	n	n	-60	n	n
CC(C)NC(=O)N(C)C[C@H]1Oc2ccc(NS(=O)(=O)c3ccccc3)cc2C(=O)N([C@H](C)CO)C[C@@H]1C	n	n	n	n	n	n
CCC1CCCCN1C(=O)c1sc(-n2nc(C)c(Cc3ccccc3)c2C)nc1C (stereo unspecified)	x	u	n	x	x	n
O=C(/C=C/c1ccccc1)CC(=O)c1ccccc1O	u	18µM	u	n	n	x
CC(OC(=O)Cc1n[nH]c(=O)c2ccccc12)C(=O)N(C)c1ccccc1 (stereo unspecified)	x	16.4µM	8.2µM	n	x	x
COc1ccc(NC(=O)C2CCCN(C(=O)Nc3ccc(F)cc3)C2)cc1 (stereo unspecified)	n	n	n	n	n	n
COc1ccc(NC(=O)c2c(NC(=O)COc3ccc(Cl)cc3)sc3c2CCCCC3)cc1	x	n	u	x	x	n[12.3 µM]
CCCCNc1c(-c2cccc(-c3ccc(OC)cc3)c2)nc2ccc(C)cn12	3.16µM	18.4µM	23.1µM	-99.6	n	n
